Data on 43 compounds can be found in PMC4336329 (PLoS ONE, 2015).

Each structure is given as a SMILES string. In all, about 310,000 compounds went through this assay and about 14,000 (4.5%) showed an effect of 50% or more. The effect is printed as a negative number. What follows is part of a selection rich in strong results, with near analogues and random picks from the rest.
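Note: peak tail current of the secondary pulse compared with the same well before compound.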

In this experiment the target is human ether-à-go-go-related gene (hERG) potassium channel (human, UniProt Q12809). The experiment can be described thus: primary screen, population patch clamp on CHO cells stably expressing hERG; higher = less effect of the substance.
human ether-à-go-go-related gene (hERG) potassium channel, sequence (Q12809 whole entry, looked up): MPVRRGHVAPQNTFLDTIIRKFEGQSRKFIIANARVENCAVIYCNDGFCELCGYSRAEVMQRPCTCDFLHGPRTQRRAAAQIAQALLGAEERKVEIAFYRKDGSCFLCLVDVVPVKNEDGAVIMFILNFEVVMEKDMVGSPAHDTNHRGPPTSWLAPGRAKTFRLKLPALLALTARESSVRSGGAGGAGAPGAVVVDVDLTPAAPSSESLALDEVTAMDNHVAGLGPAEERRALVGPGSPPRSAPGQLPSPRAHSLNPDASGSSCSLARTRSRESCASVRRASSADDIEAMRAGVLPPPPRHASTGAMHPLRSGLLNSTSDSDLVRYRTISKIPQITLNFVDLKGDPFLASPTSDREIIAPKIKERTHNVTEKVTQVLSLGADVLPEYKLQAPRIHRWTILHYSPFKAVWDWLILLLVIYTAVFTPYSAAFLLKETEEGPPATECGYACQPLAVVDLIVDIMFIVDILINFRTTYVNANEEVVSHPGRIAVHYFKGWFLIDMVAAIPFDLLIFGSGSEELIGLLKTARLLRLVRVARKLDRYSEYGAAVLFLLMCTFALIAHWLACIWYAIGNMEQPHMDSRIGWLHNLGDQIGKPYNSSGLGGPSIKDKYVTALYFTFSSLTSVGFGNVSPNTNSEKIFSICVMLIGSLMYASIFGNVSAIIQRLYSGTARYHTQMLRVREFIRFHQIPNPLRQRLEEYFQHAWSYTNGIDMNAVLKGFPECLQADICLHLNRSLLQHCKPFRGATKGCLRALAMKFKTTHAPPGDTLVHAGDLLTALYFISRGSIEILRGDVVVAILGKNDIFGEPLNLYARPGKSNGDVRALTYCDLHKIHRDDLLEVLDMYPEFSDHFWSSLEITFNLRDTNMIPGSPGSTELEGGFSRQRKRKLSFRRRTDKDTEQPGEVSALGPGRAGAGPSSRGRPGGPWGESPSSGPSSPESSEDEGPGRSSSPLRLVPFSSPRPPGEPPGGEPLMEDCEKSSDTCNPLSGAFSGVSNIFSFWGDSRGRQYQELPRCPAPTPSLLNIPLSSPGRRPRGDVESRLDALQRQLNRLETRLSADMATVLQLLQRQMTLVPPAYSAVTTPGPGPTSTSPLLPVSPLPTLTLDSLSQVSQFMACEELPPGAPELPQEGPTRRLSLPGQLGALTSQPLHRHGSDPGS
Turning to `Cc1nc2c(o1)CCc1ccccc1C2N1CCN(C)CC1.O=C([O-])/C=C\C(=O)[O-]` (stereo not shown), the “hERG current change (%, negative = inhibition) at 10uM” value is 12.4%.
The result for `Cc1c(O)ccc2c(CN3CCN(Cc4ccccc4)CC3)cc(=O)oc12` reads -61.9%; that for `Cc1ccc([N+](=O)[O-])cc1NC(=O)C(C)N1CCCCC1` (stereo not shown), 30.2%.
For the compound `O=C(/C=C/c1ccc([N+](=O)[O-])s1)N1CCCCC1`, the “hERG current change (%, negative = inhibition) at 10uM” value is reported as -38.7%.
`COc1ccc(/C=N/NC(=O)c2ccncc2)cc1CN1CCN(c2ccc(F)cc2)CC1`: the “hERG current change (%, negative = inhibition) at 10uM” value was -77%.
Turning to `CN1OC(Cn2cc(C#N)c(=O)n(C)c2=O)CC1c1ccccc1` (stereo not shown), the “hERG current change (%, negative = inhibition) at 10uM” value is on record as 12.5%.
As for `O=C(COc1ccccc1O)Nc1ccccc1Cl`, the “hERG current change (%, negative = inhibition) at 10uM” value was found to be -4.32%.
The figure for `COc1ccc(CC(=O)O/N=C(\N)Cc2ccc([N+](=O)[O-])cc2)cc1` is -46.5%; for `O=C(NCc1ccc(F)cc1)C1CCN(C(=O)Nc2ccc(F)cc2)CC1` it is -49.2%; for `Cc1nnc(-c2ccccc2)nc1N1CCOCC1` it is -10.2%.
With `COc1ccc(C)cc1NC(=O)CSc1ccc(Cl)cc1`, the “hERG current change (%, negative = inhibition) at 10uM” value is reported as 11.1%.
The figure for `O=C(CCc1c[nH]c2ccccc12)NC1CC1` is 14.1%; for `CC(O)C(=O)O.COc1ccc(CN(CC(O)COc2cccc3[nH]cc(C)c23)C(C)(C)C)cc1` (stereo not shown) it is -60.6%; for `Cc1ccc(NC(=O)CSc2nnc(-c3ccoc3C)n2CCCN(C)C)cc1Cl` it is -69.3%.
Regarding `Cc1ccc2sc(N(CCCN(C)C)C(=O)c3ccc(S(=O)(=O)N4CCOCC4)cc3)nc2c1C.Cl`, the “hERG current change (%, negative = inhibition) at 10uM” value was -35.9%.
Turning to `COc1ccc(-c2cc(=[NH+]c3cccc(C(=O)O)c3)c3cc(C)ccc3o2)cc1.[O-][Cl+3]([O-])([O-])[O-]`, the “hERG current change (%, negative = inhibition) at 10uM” value is -0.536%.
Consider `Cc1ccc(CNC(=O)c2ccccc2N)cc1`, for which the “hERG current change (%, negative = inhibition) at 10uM” value worked out at 5.16%.
`O=c1c2[nH]c3ccc(Br)cc3c2ncn1Cc1ccncc1`: the “hERG current change (%, negative = inhibition) at 10uM” value was determined as -4.79%.
In the case of `COCCCNC(=O)CSc1nc2ccc(N3CCOCC3)cc2c(=O)n1CCc1ccccc1`, the “hERG current change (%, negative = inhibition) at 10uM” value was -59.8%.
The figure for `COc1ccc(-n2c(CN3CCN(c4ccccc4)CC3)nc3ccc([N+](=O)[O-])cc3c2=O)c(OC)c1` is -10.8%.
Take `O=C(Nc1ccccc1)N(Cc1cccnc1)Cc1ccco1`: the “hERG current change (%, negative = inhibition) at 10uM” value came to -32.9%.
For the compound `CC1CCCN(CCCNC(=O)c2nn(C)c3c2CSc2ccccc2-3)C1` (stereo not shown), the “hERG current change (%, negative = inhibition) at 10uM” value is -72.5%.
As to `CCOC(=O)C1(C)NC(c2ccco2)C2C(=O)N(C)C(=O)C21` (stereo not shown), the “hERG current change (%, negative = inhibition) at 10uM” value is reported as 13.6%.
Regarding `Oc1sc(C=Nc2ccccc2)c2ccccc12`, the “hERG current change (%, negative = inhibition) at 10uM” value is 7.99%.
Turning to `Cc1cc(/C=N/n2cnnc2)c(C)n1-c1cccc(Cl)c1`, the “hERG current change (%, negative = inhibition) at 10uM” value is recorded as -22.2%.
Regarding `CN1CCN(c2nc(Nc3ccc(O)cc3)nc3ccccc23)CC1.Cl`, the “hERG current change (%, negative = inhibition) at 10uM” value was -34.9%.
Regarding `CSCC(C)N1CCC(CO)(CCc2ccccc2)CC1` (stereo not shown), the “hERG current change (%, negative = inhibition) at 10uM” value is on record as -29.4%.
On to `Cc1ccccc1OCCC(=O)OCC(=O)NCCc1ccccc1`, for which the “hERG current change (%, negative = inhibition) at 10uM” value is given as -0.876%.
For the compound `CC(=O)C(Cc1ccccc1)NC(=O)CN1CCN(Cc2ccccc2)CC1` (stereo not shown), the “hERG current change (%, negative = inhibition) at 10uM” value is -5.57%.
The result for `CCN(CC)CCCNC(=O)C(C)n1nc(C)c2sc3ccccc3c2c1=O` (stereo not shown) reads -19.7%; that for `C/C(=N\NC(=O)Cc1ccccc1)c1cccs1`, -4.86%; that for `Cc1cc(C(=O)NCCN2C(=O)S/C(=C\c3cccs3)C2=O)ccc1[N+](=O)[O-]`, -1.91%.
In the case of `CCC/C=C(\CCC)C(NS(=O)(=O)c1ccc(C(F)(F)F)cc1)c1ccccc1` (stereo not shown), the “hERG current change (%, negative = inhibition) at 10uM” value is 15.5%.
For `Cc1ccc(-c2c3c(=O)n(C)c(=O)n(C)c3cn2N2CCOCC2)cc1`, the “hERG current change (%, negative = inhibition) at 10uM” value is reported as -40%.
`CCOc1ccc(N2C=Nc3ccc(OCC)cc3C2)cc1`: the “hERG current change (%, negative = inhibition) at 10uM” value was -63.9%.
The figure for `Cc1ccc(C(=O)N2CCN(c3cnn(C)c(=O)c3Cl)CC2)cc1` is -31.1%; for `CN(C)c1ccc(NC(=O)CN2CCN(S(=O)(=O)c3cc(Cl)ccc3Cl)CC2)cc1` it is -1.09%.
For the compound `O=C(CCN1C(=O)C2C3C=CC(C3)C2C1=O)N1CCN(c2ccc([N+](=O)[O-])cc2)CC1` (stereo not shown), the “hERG current change (%, negative = inhibition) at 10uM” value is on record as -81.2%.
With `Cl.c1ccc(OCCN2C3=NCCN3c3ccccc32)cc1`, the “hERG current change (%, negative = inhibition) at 10uM” value is -73.3%.
Consider `c1ccc(COc2cncc(-c3cccnc3)c2)cc1`, for which the “hERG current change (%, negative = inhibition) at 10uM” value is on record as -17.8%.
Take `CC(C)Cn1c(=O)c2c(nc3n2CCCN3Cc2ccccc2)n(C)c1=O`: the “hERG current change (%, negative = inhibition) at 10uM” value is -50%.
The result for `O=C(NC(Cc1ccccc1)C(=O)O)/C(=C/c1ccc([N+](=O)[O-])cc1)NC(=O)c1ccc(Br)o1` (stereo not shown) reads 11.5%; that for `C/C(=N\NC(=O)c1ccccc1O)c1ccc(NC(=O)c2ccccc2)cc1`, 15.3%.
